NPC1 prom act: activators of NPC1 promoter; 320,000 compounds, 2.4% hits; Potency, µM (series often up to 9.22 µM), without a hit: at the highest dose activation, hits mostly activators; Huh7 NPC1 promoter luciferase reporter, 24 h; note: % of control where 0% means no effect; nearly all actives have a fitted effect of over 60% in size
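Cells: Huh7 expressing luciferase under the NPC1 promoter, 1500/well. Seeded 2 h, compound added, incubated 24 h at 37 °C. Luciferase reagent, 10 min ambient, then luminescence.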
SMN2 splice enh: increases expression of the SMN2 splice variant. HEK293 SMN2-luciferase splicing reporter, luminescence, 30-36 h. Potency, µM (top dose mostly 46.1 µM), inactives show at the top dose activity change, positive = activation, most hits filed as activators. 210,000 compounds, 2.8% hits; note: % of control where 0% means no effect; nearly all actives have a fitted effect of over 55% in size
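qHTS luciferase splicing reporter: luminescence rises when SMN2 exon 7 is included in transfected HEK293 cells. Compound exposure lasted 30-36 h at 37C, with 4.5 mM final sodium butyrate as control, followed by a ONE-Glo read.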
Rab9 promoter act: activates the Rab9 promoter | 320,000 compounds, 2.8% hits | Potency, µM (top dose mostly 9.22 µM), for inactives: at the highest dose activation, negative = inhibition, most hits filed as activators | Huh7 Rab9 promoter-luciferase reporter, luminescence, 24 h; note: % of control where 0% means no effect; nearly all actives have a fitted effect of over 60% in size
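Luminescence read-out: Huh7 cells stably expressing Rab9-luciferase, treated 24 h with compound at 37 °C, then lysed with luciferase reagent for 10 min at ambient before reading.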
FLuc counter: counter-screen for miR-21 project: firefly luciferase inhibitors or activators. 360,000 compounds, 6.9% hits. Potency, µM (series often up to 57.5 µM), inactives show at the highest dose activity change, negative = inhibition, hits mostly inhibitors. purified FLuc, Km substrates, luminescence inhibition. P08659. AID 588342;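 note: plate controls were vehicle for no effect and reference inhibitor for full effect; nearly all actives have a fitted effect of over 55% in size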
Target sequence (P08659 whole entry, looked up): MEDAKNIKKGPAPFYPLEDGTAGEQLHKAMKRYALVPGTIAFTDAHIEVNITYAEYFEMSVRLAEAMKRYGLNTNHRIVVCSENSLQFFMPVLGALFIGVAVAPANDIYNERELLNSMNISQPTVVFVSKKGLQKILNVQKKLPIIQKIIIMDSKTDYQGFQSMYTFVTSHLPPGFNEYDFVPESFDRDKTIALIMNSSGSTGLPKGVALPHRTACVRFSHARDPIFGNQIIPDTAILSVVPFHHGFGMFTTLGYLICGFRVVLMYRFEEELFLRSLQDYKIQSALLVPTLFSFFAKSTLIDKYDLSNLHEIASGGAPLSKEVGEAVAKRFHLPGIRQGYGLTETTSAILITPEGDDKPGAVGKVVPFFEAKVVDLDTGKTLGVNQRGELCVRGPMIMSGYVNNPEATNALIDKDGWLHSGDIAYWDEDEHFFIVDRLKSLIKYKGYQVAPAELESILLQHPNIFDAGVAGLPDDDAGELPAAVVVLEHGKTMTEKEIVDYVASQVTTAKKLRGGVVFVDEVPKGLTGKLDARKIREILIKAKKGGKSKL
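Purified P. pyralis luciferase, 10 nM final, with Km-level 10 uM D-luciferin and 10 uM ATP in 50 mM Tris acetate pH 7.5, 10 mM Mg acetate, 0.01% Tween-20, 0.05% BSA; 6-point qHTS titration about 60 µM downward; luminescence read.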
KinaseGlo FLuc: blocks Kinase-Glo luciferase, a counter-screen artifact; Kinase-Glo luciferase, ATP luminescence, 8 min; Potency, µM (top dose mostly 38.3 µM), without a hit: at the top dose activity change, negative = inhibition, most hits filed as inhibitors; 200,000 compounds, 0.28% hits; AID 1379; note: % is set by controls: 0 for no effect and ±100 for the full control effect; nearly all actives have a fitted effect of over 60% in size
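Substrate mix (final 50 mM imidazole pH 7.2, 50 mM KCl, 7 mM MgCl2, 10 uM ATP, 0.01% Tween 20, 0.05% BSA) plus pin-tool compound, then Kinase-Glo detection mix; 8 min ambient, luminescence read.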
* hit, by the source's call; ? = inconclusive; · = no result given; [ ] = another dose, or the depositor's remark. Only some compounds are listed: those with a hit (about 7.3% of all), similar ones and a draw of the others. Calls come from the whole dose curve; as a rule, active = well fitted curve in the direction sought with a large enough effect; inconclusive = small, poorly fitted or top-dose-only effect, or another doubt; inactive = no such curve, though single readings can be large; an effect the other way counts as inactive or inconclusive. Potency is the fitted concentration of half-maximal effect.

SMILES	NPC1 prom act	SMN2 splice enh	Rab9 promoter act	FLuc counter	KinaseGlo FLuc
CCOC(=O)c1ccc(COC(=O)c2ccc3c(c2)-c2ccccc2C3=O)cc1	-6%	-20%	0%	1%	-2%
CC(C)(C)c1ccc(C(=O)NNC(=O)c2ccncc2)cc1	9%	·	11%	19µM*	·
CCOC(=O)c1sc2nc(-c3ccccc3)ccc2c1N	0.35µM*	0.79µM*	0.28µM*	0.19µM*	-4%
CCn1ccc(C(=O)Oc2ccc(C(C)C)cc2)n1	0%	1%	-3%	2.7µM*	0%
COc1cc(-c2cc(=O)c3ccccc3o2)ccc1O	21%	?	?	?	-3%
CCCC(=O)Nc1ccc(C(=O)Nc2cccc(OC)c2)cc1	21%	-7%	12%	?	-19%
O=C(N/N=C/c1ccc(F)cc1)c1cccc(NC(=O)c2ccccc2Cl)c1	0%	·	6%	9.5µM*	·
C=CCOc1c(/C=N\NC(N)=O)cccc1OC	-9%	·	0%	-1%	·
O=C(/C=C/c1ccccc1)Nc1cccnc1Cl	2.2µM*	·	2.2µM*	12µM*	·
COc1ccccc1Nc1nc(-c2cccs2)cs1	13%	11µM*	?	4.8µM*	-5%
Cc1ccc(CNC(=O)c2cc3sccc3n2Cc2ccc(Cl)cc2)cc1	·	-2%	·	-5%	·
c1ccc(-c2ccc3[nH]ccc3c2)cc1	?	·	-2%	?	·
CC(C)(C)c1ccc(C(=O)NCC(c2cccs2)S(=O)(=O)c2ccc(F)cc2)cc1 (stereo not given)	·	·	·	-7%	·
CN(Cc1ccsc1)C(=O)CCc1nnc(CCCc2ccccc2)o1	19%	·	3.2µM*	13µM*	-3%
O=c1cc(-c2ccc(O)cc2)oc2ccccc12	?	?	?	11µM*	-2%
c1ccc2c(c1)oc1c(NCCCN3CCOCC3)ncnc12	-3%	7%	-1%	-4%	2%
Nc1c(C(=O)c2ccc(Br)s2)oc2ccccc12	?	?	?	7.6µM*	0%
CCC(=O)N1c2ccccc2CC1C(=O)NCc1ccccc1C (stereo not given)	·	·	·	-4%	·
Cc1oc(-c2ccccc2)cc1C(=O)Nc1cccc(/C=C/C(=O)O)c1	-1%	3%	-1%	15µM*	5%
O=C(COc1ccc2c(c1)OCO2)Nc1nncs1	14%	·	26%	9.5µM*	·
O=c1c2ccccc2nc2ccc(N3CCOCC3)nn12	?	?	?	17µM*	-23%
O=C1c2ccccc2C(=O)C1c1ccc2ccccc2n1	?	1µM*	1µM*	0.17µM*	-22%
C=CC(=O)N1C(=O)c2ccccc2S1(=O)=O	·	11%	·	·	0%
CN(C)c1ccc(-c2nc3cnccn3c2Nc2ccc3c(c2)OCCO3)cc1	?	·	?	11µM*	·
COc1ccc(C(=O)Sc2ccc(C)cc2)cc1OC	-4%	17%	-6%	6.7µM*	7%
SMILES	NPC1 prom act	SMN2 splice enh	Rab9 promoter act	FLuc counter	KinaseGlo FLuc
NCCOc1ccccc1-c1ccccc1	-2%	25%	4.5µM*	6%	-3%
CC1CCCN(S(=O)(=O)c2cc3c4c(c2)CC(=O)N4CCC3)C1 (stereo not given)	·	·	·	1%	·
CC(C)c1ccc(C(=O)Nc2ccc(CN3CCOCC3)cc2)cc1	-3%	·	-5%	11µM*	·
CCOc1ccc(C(=O)Nc2cc(C)ccn2)cc1	0.71µM*	?	0.32µM*	1.3µM*	13µM*
C=CCC(C)(NCc1ccccc1)C(=O)OCC (stereo not given)	·	-1%	·	·	-7%
O=C(COc1ccc(OCc2ccccc2)cc1)NC1CCOC1=O (stereo not given)	1%	10%	-24%	21µM*	-3%
Cc1cc(C)c2c(=O)cc(CSCC(=O)Nc3ccccc3Cl)[nH]c2c1	·	·	·	-2%	·
C=CCn1c(SCC(=O)O)nnc1-c1cccc(Cl)c1	-3%	5%	-6%	-1%	-1%
COc1ccc(CNc2ccc3cc(S(=O)(=O)N4CCCCC4)ccc3n2)cc1	·	·	·	3%	·
O=C(Nc1cccc(Cl)c1)c1ccc2c(=O)n3c(nc2c1)CCCCC3	1.6µM*	?	0.89µM*	3.4µM*	-1%
O=C(c1ccco1)n1nc(-c2ccccc2)nc1NCc1ccc(F)cc1	·	-3%	·	1%	·
Cc1ccc(S(=O)(=O)Nc2cccc(-c3ccc(N4CCCCCC4)nn3)c2)cc1C	?	·	3.2µM*	6µM*	·
Cc1ccc(NC(=O)c2c(C)oc3c2C2=NCCN2C=N3)cc1F	·	·	·	-6%	·
COc1ccc(/C=C/C(=O)c2ccccn2)cc1	4µM*	8%	0.89µM*	0.38µM*	4µM*
CCOc1ccc(/C=C/c2nc3ccccc3n2S(=O)(=O)c2cccc(Cl)c2)cc1	·	5µM*	·	0.95µM*	·
Cc1ccc(-c2nnc(N3CCCCCC3)c3ccccc23)cc1	15%	·	9%	19µM*	·
Oc1cc(-c2ccncc2)cc2cccnc12	-35%	·	-35%	?	·
CC(=O)c1cccc(NC(=O)Cn2c(=O)oc3cc(S(=O)(=O)NC4CCCC4)ccc32)c1	·	19%	·	-1%	·
Cc1ccc(C(C)C)c(OCCCn2c(=O)oc3ccccc32)c1	·	-1%	·	-11%	·
O=C(CSc1nnc(SCc2ccc(Cl)cc2)s1)N1CCOCC1	-15%	-6%	0%	15µM*	4%
CCCCn1c(SCC(=O)c2ccccc2)nc2c(sc3ccccc32)c1=O	·	·	·	-5%	·
COc1ccc(C(CC(=O)Nc2cc(OC)c(OC)c(OC)c2)N2Cc3ccccc3C2=O)cc1 (stereo not given)	·	·	·	-11%	·
Nc1ccc(N=Nc2ccccc2)c2cccnc12	18%	·	-17%	21µM*	·
COCC(=O)Nc1c(C(=O)Nc2cccc(OC)c2)oc2ccccc12	3.5µM*	11µM*	3.5µM*	0%	-4%
Oc1sc(C=Nc2ccccc2)c2ccccc12	?	8.9µM*	?	6µM*	-14%
SMILES	NPC1 prom act	SMN2 splice enh	Rab9 promoter act	FLuc counter	KinaseGlo FLuc
O=C(O)c1cccc(N2C(=O)C3CC=CCC3C2=O)c1 (stereo not given)	-2%	-1%	-2%	1%	0%
Cc1ccc(NC(=O)CCN2C(=O)c3ccccc3Sc3ncccc32)c(Cl)c1	·	·	·	0%	·
Cc1ccc(S(=O)(=O)OC2CCN(C)CC2)cc1	·	2%[9.22 µM]	·	·	-2%[7.66 µM]
O=C(CCS(=O)(=O)c1ccccc1)Nc1nc2ccc(F)cc2s1	4%	·	-4%	3%	·
COc1ccc(CNCc2c(C(=O)O)n(Cc3ccc(F)cc3)c3cc(C)ccc23)cc1OC	·	·	·	2%	·
Cc1nc(-c2ccc(NC(=O)C3CC3)cc2)cs1	2.5µM*	·	2.8µM*	11µM*	·

High-throughput results as filed in PubChem BioAssay.
